Measurements from the supplement of paper PMC11219838.
A number with no mark means an inactive call.

system: Caenorhabditis elegans L1 (N2); experiment: survival and reproduction score of C. elegans L1 (0: 0-10 living worms, 1: 11-20, 2: 21-50, 3: >50, 4: overgrown) (score 0-4); higher = more worms, less nematicidal, active = 1 or less; extreme values may be limits of the assay; conditions: 60 µM; 6 days; temperature: 20 °C
Outline: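 Synchronized C. elegans N2 L1s (about 20 per well) were grown in 96-well plates in liquid NGM with E. coli HB101 and compound at 60 µM final (0.6% v/v DMSO), shaken sealed at 200 rpm and 20 °C for 6 days. The ordinal score for survival and reproduction counted living worms per well under a dissection microscope. The scale ran 0 (0–10 worms) to 4 (overgrown, starved), averaged over two biological replicates.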

Row | Structure (SMILES) | survival and reproduction score
1 | FC(F)(F)c1cccc(-c2noc(-c3ccc4c(c3)OCO4)n2)c1 | 4
2 | COc1ccccc1-c1nc(-c2ccc(Br)cc2)no1 | 4
3 | c1ccc(-c2noc(-c3cccs3)n2)cc1 [tioxazafen] | 0 (active)
4 | COc1ccc(-c2nnc(SCC(=O)c3ccc4ccccc4c3)o2)cc1 | 4
5 | COc1ccc(Br)cc1-c1noc(-c2ccncc2)n1 | 4
6 | COc1ccc(-c2noc(COc3ccc(Cl)c(C)c3)n2)cc1 | 4
7 | c1ccc(COc2cccc(-c3nc(-c4cccnc4)no3)c2)cc1 | 2.5
8 | CCc1ccc(OCc2nc(-c3cccc(OC)c3)no2)cc1 | 4
9 | Cc1ccc(NC(=O)CSc2nnc(-c3ccccc3)o2)cc1F | 4
10 | Cc1ccc(-c2noc(-c3ccc(C)cc3Cl)n2)cc1 | 4
11 | c1ccc2c(OCc3nc(-c4ccncc4)no3)cccc2c1 | 4
12 | CCOc1ccc(-c2nc(-c3ccc(C)cc3)no2)cc1 | 0 (active)
13 | Clc1ccc(OCc2nc(-c3ccccc3)no2)c(Cl)c1 | 0 (active)
14 | Cn1cc(C(=O)CSc2nnc(-c3cccc(Cl)c3)o2)c2ccccc21 | 4
15 | CCc1nc(-c2ccc(-c3ccccc3)nc2OC)no1 | 4
16 | CC(C)(C)NC(=O)c1ccccc1-c1nc(-c2ccccc2)no1 | 4
17 | O=C(CSc1nnc(-c2ccccc2)o1)NCc1ccccc1 | 4
18 | Cc1ccc(NC(=O)CSc2nnc(-c3ccco3)o2)cc1Br | 4
19 | N#Cc1ccccc1CSc1nnc(-c2ccncc2)o1 | 4
20 | c1ccc(COc2cccc(-c3nc(-c4ccncc4)no3)c2)cc1 | 4

Row | Structure (SMILES) | survival and reproduction score
21 | CCCc1ccc(-c2nc(-c3ccc(F)cc3)no2)cc1 | 1.5
22 | CCCOc1ccc(-c2nc(-c3ccncc3)no2)cc1 | 0 (active)
23 | COc1cccc(-c2nc(-c3ccc(F)cc3)no2)c1 | 4
24 | O=C(CSc1nnc(-c2ccco2)o1)Nc1ccc(Br)cc1 | 4
25 | CC(C)(C)c1ccc(-c2nc(-c3ccncc3)no2)cc1 | 0 (active)
26 | Fc1ccc(OCc2nc(-c3ccc(Br)cc3)no2)cc1 | 3
27 | Cc1cccc(-c2noc(C3CCCCC3)n2)c1 | 3.5
28 | Fc1ccc(-c2noc(-c3ccc(F)cc3)n2)cc1 | 0 (active)
29 | COc1cccc(-c2nc(-c3ccc(C)cc3)no2)c1 | 0 (active)
30 | Cc1ccc(-c2nnc(SCc3c(C)cc(C)cc3C)o2)cc1 | 4
31 | Cc1cccc(-c2noc(-c3ccc(C)cc3Cl)n2)c1 | 4
32 | COc1ccc(-c2noc(-c3ccc(Br)cc3)n2)cc1 | 0 (active)
33 | COc1cccc(NC(=O)CSc2nnc(-c3ccc(C)cc3)o2)c1 | 4
34 | CC(=O)Nc1cccc(-c2nnc(SCc3ccccc3)o2)c1 | 4
35 | COC(=O)c1ccc(CSc2nnc(-c3ccncc3)o2)cc1 | 4
36 | CC(Oc1ccc(C(C)(C)C)cc1)c1nc(-c2ccncc2)no1 (centres undefined) | 4
37 | COC(=O)c1ccc(CSc2nnc(-c3cccnc3)o2)cc1 | 4
38 | COc1ccc(-c2nnc(SCC(=O)OCc3ccccc3)o2)cc1 | 4
39 | Cc1cc(OCc2nc(-c3ccccc3)no2)ccc1Br | 4
